# Compound activity: PubChem, National Center for Advancing Translational Sciences (NCATS)
# Only some compounds are listed: those with a hit (about 19% of all), similar ones and a draw of the others.
# TDP1 cell noCPT: qHTS for Inhibitors of human tyrosyl-DNA phosphodiesterase 1 (TDP1): qHTS in cells in absence of CPT; DT40 Tdp1-/- hTDP1 cells, no CPT, ATP luminescence, 48 h; Potency, µM (doses to about 46.2 µM), inactives show at the highest dose activity change, negative = growth inhibition, usual class: inhibitors; 420,000 tested, 15% active; AID 686978, 2013; further: potency means the concentration at half of the fitted maximal effect; nearly all actives have a fitted effect of over 55% in size
#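 Chicken DT40 Tdp1-/- cells stably complemented with human TDP1 were seeded at 400 cells/well with DMSO in place of 20 nM camptothecin. After compound pinning, cells grew at least 48 hr at 37 °C; viability read by CellTiter-Glo luminescence.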
# HT1080 IDH1KD tx: HT-1080 IDH1 knockdown cell toxicity (counter line). HT-1080 IDH1 knockdown viability, ATP luminescence, 48 h. Potency, µM (top dose mostly 46.1 µM), without a hit: top-dose activity, negative = toxicity, usual class: cytotoxic. 360,000 tested, 2% active. AID 686971;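 further: potency means the concentration at half of the fitted maximal effect; 0% = DMSO wells and -100% = cell-free medium wells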
#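 HT-1080-IDH1KD cells (IDH1 knocked down), 750/well in RPMI with 5% FBS, treated with compound 48 h at 37 degrees C. Viability by CellTiter-Glo luminescence, normalised to DMSO and no-cell wells; concentration-response curves classed.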
# DT40 TDP1 CPT: DT40-hTDP1 cell growth loss with CPT; chicken DT40 Tdp1-/-;hTDP1 cells + 20 nM CPT, ATP luminescence, 48 h; Potency, µM (series often up to 46.2 µM), for inactives: at the top dose activity change, negative = growth inhibition, most hits filed as inhibitors; 420,000 tested, 12% active; AID 686979; further: potency means the concentration at half of the fitted maximal effect; nearly all actives have a fitted effect of over 55% in size
#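 Cell growth measured by CellTiter-Glo luminescence after a minimum 48 h, 37 C compound exposure with 20 nM CPT in Tdp1-knockout DT40 cells stably expressing hTDP1, seeded 400/well; qHTS titration format.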
# IL-1B inflam inh: inflammasome signaling inhibition, IL-1 beta readout | THP-1 LPS/ATP IL-1B secretion, AlphaLISA, 16 h; stronger effect = lower value | activity change, % at 57.5 µM | 360,000 tested, 4.7% active | AID 743279; in the data active means activity change below about -50%; inconclusive means mostly about -30% to -49%
#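 Secreted IL-1B measured by AlphaLISA bead assay after 16 h compound exposure of THP-1 cells; compounds (final up to 57.5 uM) added 1 h before LPS (250 ng/mL) and ATP (1.25 mM) stimulation; lower signal means less secretion.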
# HT1080-NT tox: kills 2HG-producing HT-1080-NT fibrosarcoma cells; HT-1080-NT fibrosarcoma viability, CellTiter-Glo ATP luminescence, 48 h; Potency, µM (top dose mostly 46.1 µM), for inactives: at the top dose activity, negative = less viability, usual class: cytotoxic; 360,000 tested, 1.6% active; AID 686970;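 further: NT is the 2HG producing partner of a matched IDH1 knockdown line; potency means the concentration at half of the fitted maximal effect; 0% = DMSO-treated cells and -100% = media-only wells without cells; nearly all actives have a fitted effect of over 55% in size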
#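 HT-1080-NT fibrosarcoma cells (2HG-overproducing), 750 cells/well in RPMI with 5% FBS, dosed after 2 h and incubated 48 h at 37C. CellTiter-Glo luminescence normalized to DMSO and no-cell wells; concentration-response curves fitted and classed.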
# * = called active by the depositor; i = inactive; u = inconclusive; x = no result given; ! = not confirmed by another sample; [ ] = another dose, or the depositor's remark. Unless noted, the call rests on the fitted dose curve; in most records, active means well fitted curve in the direction sought with a large enough effect; inconclusive means small, poorly fitted or top-dose-only effect, or another doubt; inactive means no such curve, though single readings can be large; an effect the other way counts as inactive or inconclusive. Unless noted, on the % scale 0 is the no-effect control and ±100 the full control effect.
SMILES,TDP1 cell noCPT,HT1080 IDH1KD tx,DT40 TDP1 CPT,IL-1B inflam inh,HT1080-NT tox
Cc1cc(NC(=O)C2CCCN(S(=O)(=O)c3cccc4nonc34)C2)ccc1Br (configuration not stated),16.4µM*,x,u,x,x
O=C(CSc1nnnn1-c1cccc2ccccc12)NC(C(=O)O)(c1ccccc1)c1ccccc1,9.6%,2.2%,28.8%,23.2,-1.4%
Cc1ccc(NC(=O)c2c(NC(=O)Cc3ccccc3)sc3c2CCC3)cc1,u,x,-0.7%,x,x
COC1=CC(=O)C(OC)=C(OC)C1=O,1.16µM*,u,0.731µM*,-102.1*,-8.1%
CC1(C(=O)NCC2CCCCC2)CCN1CCc1ccccc1 (configuration not stated),u,-20.0%,u,5.8,-25.5%
CSc1ccc(CNC(=O)Cn2c(-c3cccs3)cc3cc(F)ccc32)cc1,u,x,-27.7%,x,x
CCOC(=O)C[C@@H]1OC[C@H](CO)N1S(=O)(=O)c1ccc(C)cc1,11.3%,-5.3%,10.1%,-11.9,2.7%
C=C(C1=CCN(S(=O)(=O)C(C)(C)C)[C@@H]1CCO)c1ccccc1,u,3.2%,u,16.0,0.4%
CCC1CCCCN1CCCNC(=O)c1ccc2c(c1)c(C)c(C)n2C (configuration not stated),-8.1%,-25.7%,u,-13.8,u
COc1ccc(-n2c(CN3CCC(C)CC3)nc3ccc([N+](=O)[O-])cc3c2=O)c(OC)c1,u,-3.5%,18.4µM*,17.1,-5.9%
O=c1oc2ccc(Br)cc2cc1-c1nc2c(s1)CCc1ccccc1-2,-14.6%,x,u,x,x
COc1ccc(C)cc1NC(C)C(=O)NC(=O)NC1CCCCC1 (configuration not stated),u,-2.7%,u,1.4,-5.7%
CCOC(=O)c1c(C)[nH]c(C)c1C(=O)COC(=O)c1cc2ccccc2cc1O,16.4µM*,u,u,-67.0*,-5.1%
N=C(N)c1ccc(Cl)cc1,-12.4%,7.0%,20.4%,20.5,5.7%
CN(C)S(=O)(=O)c1cccc(NC(=S)N2CCc3ccccc32)c1,u,-3.7%,u,31.2,-1.3%
COc1ccc(NC(=O)c2cc(C)nc3c2c(C)nn3-c2cccc(Cl)c2C)c(OC)c1,-25.1%,x,-16.4%,x,x
CCN(C[C@H]1N[C@@](CC)(C(=O)OC)[C@H]2C(=O)N(C)C(=O)[C@@H]12)C(=O)Nc1ccc(C)cc1,-13.1%,6.0%,6.8%,36.7,5.6%
O=C(COC(=O)c1cccnc1)Nc1ccc2c(c1)OCO2,4.5%,5.0%,10.0%,20.5,10.0%
Cc1ccc(NC(=S)/N=C(\N)Nc2nc(C)c3cc(C)c(C)cc3n2)cc1C,u,-4.1%,u,-13.9,5.7%
Cc1ccc(Nc2c(-c3ccc(C)o3)nc3ncccn23)cc1,-19.0%,14.2%,-9.0%,79.3,6.9%
Cc1cc(C(=O)NCc2nnc3n2CCN(Cc2ccc(C)c(C)c2)CC3)c(C)o1,-1.3%,x,10.3%[9.04 µM],x,x
Cc1cccc(-n2c(SCc3ccc([N+](=O)[O-])cc3)nnc2-c2c[nH]c3ccccc23)c1,u,-13.7%,u,39.6,-17.5%
CCC(=O)N1CCc2cc(CNC(=O)c3ccc(F)cc3)ccc21,-24.1%,x,-28.9%,x,x
Cc1ccc(C)c(NC(=O)CSc2nc(=O)n(Cc3ccccn3)c3c2CCC3)c1,u,x,-2.7%,x,x
CC(=O)N1c2ccc(S(=O)(=O)N3CCC(C(=O)N4CCN(c5ccccc5F)CC4)CC3)cc2CC1C (configuration not stated),u,0.7%,25.9µM*,3.5,0.8%
SMILES,TDP1 cell noCPT,HT1080 IDH1KD tx,DT40 TDP1 CPT,IL-1B inflam inh,HT1080-NT tox
CCN(CC)c1cc(C)c2cc(NC(=O)/C=C/c3cc(OC)c(OC)c(OC)c3)ccc2n1,7.31µM*,x,6.51µM*,x,x
O=C1[C@H](Cc2ccccc2)NCCCC[C@@H](c2ccco2)N1Cc1ccccc1,12.6µM*!,-13.8%,u,-11.7,-10.3%
CCOC(=O)c1ccc(N2C(=O)c3[nH]nc(-c4ccc(C)cc4)c3C2c2cccs2)cc1 (configuration not stated),16.4µM*,x,16.4µM*,x,x
COc1ccccc1N1CCN(c2ccc3c(c2)S(=O)(=O)c2cccc(C(=O)NCC4CC4)c2C3=O)CC1,7.31µM*,-9.1%,18.4µM*,-14.4,-5.8%
COc1ccc(N/C=C(\C#N)c2nc3ccccc3n2C)c(OC)c1,23.1µM*,-8.2%,u,-9.4,-11.7%
O=S1(=O)CC(N2CCC(Cc3ccccc3)CC2)CN1CCc1ccccc1 (configuration not stated),20.6µM*,0.0%,u,29.0,2.6%
COCCCNC(=O)CSc1nc2cc3c(cc2c(=O)n1CCCCCC(=O)NCc1ccc(OC)cc1)OCO3,-22.0%,x,-8.1%,x,x
Nc1nc(N)c(Br)c(Nc2ccc(Cl)c(Cl)c2)n1,u,u,u,28.4,-4.3%
CCN(CC)C(=O)Cn1nc(-c2ccc(Cl)cc2)c2ccccc2c1=O,-26.5%,-10.0%,-24.9%,-19.3,-12.4%
COc1ccc(CCNC(=O)c2cc3c(=O)n4ccccc4nc3n(Cc3ccco3)c2=N)cc1OC,13µM*,8.9%,20.6µM*,2.1,14.1%
CC(C)(C)OC(=O)N1CCC[C@H]1C(=O)Nc1ccc(S(=O)(=O)C(F)F)cc1,u,0.0%,13µM*,23.1,0.6%
COc1ccc(C(=O)N2CCN(c3c(C)cccc3C)CC2)cc1OC,u,-6.3%,23.1µM*,23.6,-1.7%
CC(C)c1nc2ccc(C(=O)NCc3ccc(F)cc3)cc2o1,u,x,-26.2%,x,x
COc1ccc(C(=O)CN2C(=O)NC3(CCCCCC3)C2=O)cc1,-28.2%,1.3%,-2.3%,-20.8,9.9%
CCOc1ccc(OCc2cccc(C(=O)Nc3ccc(CN4CCCCC4)cc3)c2)cc1,20.6µM*,u,8.2µM*,-100.1*,14.6µM*
O=S(=O)(c1ccccc1)N1CCC2(CCN(c3ccc(-c4ccccc4)cc3)CC2)CC1,-6.2%,x,u,x,x
